Compound activity: PubChem BioAssay, National Center for Advancing Translational Sciences (NCATS)
Most compounds without a hit are left out; they make up all but 10% or so of the library.
BAZ2B inh = qHTS Assay for Inhibitors of BAZ2B. Bromodomain adjacent to zinc finger domain protein 2B (Homo sapiens), Q9UIF8. AlphaScreen BAZ2B-H3K14Ac peptide displacement. Potency, µM (doses to about 114 µM), hits mostly inhibitors. actives 4.4% (n = 360,000). AID 504333, 2011; note: nearly all actives have a fitted effect of over 60% in size
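In this displacement format the biotinylated H3(5-23) peptide acetylated at Lys14 serves as ligand at 50 nM, with BAZ2B at 50 nM in PBS pH 7.4 containing 0.01% Tween-20. Donor and acceptor beads are 10 ug/mL final.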
JMJD2A Tudor = qHTS Assay for Inhibitors of JMJD2A-Tudor Domain; AlphaScreen JMJD2A-Tudor / H3K4me3 peptide binding; actives 4.4% (n = 390,000); AID 504339, 2011; Potency, µM (series often up to 114 µM), actives largely listed as inhibitors; Lysine-specific demethylase 4A (Homo sapiens), O75164; note: nearly all actives have a fitted effect of over 50% in size
L3MBTL1 inh = qHTS Assay for the Inhibitors of L3MBTL1 | AlphaScreen L3MBTL1–H3K9me1 peptide binding | Potency, µM (series often up to 57.1 µM), actives largely listed as inhibitors | actives 0.66% (n = 230,000); note: nearly all actives have a fitted effect of over 60% in size
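AlphaScreen proximity signal between nickel-chelate acceptor and streptavidin donor beads (final 10 ug/mL) reports binding of 50 nM L3MBTL1 to 75 nM biotin-H3 K9me1 peptide; complex incubated with compounds 30 min at room temperature; cefsulodin titration as control.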
GLS inhibitor = qHTS for Inhibitors of Glutaminase (GLS). Glutaminase kidney isoform, mitochondrial (Homo sapiens), O94925. GLS enzymatic activity, qHTS titration. Potency, µM (titrated, usually from 45.5 µM), usual class: inhibitors. actives 0.21% (n = 410,000). AID 624170, 2012
Target sequence (O94925 whole entry, looked up, canonical isoform): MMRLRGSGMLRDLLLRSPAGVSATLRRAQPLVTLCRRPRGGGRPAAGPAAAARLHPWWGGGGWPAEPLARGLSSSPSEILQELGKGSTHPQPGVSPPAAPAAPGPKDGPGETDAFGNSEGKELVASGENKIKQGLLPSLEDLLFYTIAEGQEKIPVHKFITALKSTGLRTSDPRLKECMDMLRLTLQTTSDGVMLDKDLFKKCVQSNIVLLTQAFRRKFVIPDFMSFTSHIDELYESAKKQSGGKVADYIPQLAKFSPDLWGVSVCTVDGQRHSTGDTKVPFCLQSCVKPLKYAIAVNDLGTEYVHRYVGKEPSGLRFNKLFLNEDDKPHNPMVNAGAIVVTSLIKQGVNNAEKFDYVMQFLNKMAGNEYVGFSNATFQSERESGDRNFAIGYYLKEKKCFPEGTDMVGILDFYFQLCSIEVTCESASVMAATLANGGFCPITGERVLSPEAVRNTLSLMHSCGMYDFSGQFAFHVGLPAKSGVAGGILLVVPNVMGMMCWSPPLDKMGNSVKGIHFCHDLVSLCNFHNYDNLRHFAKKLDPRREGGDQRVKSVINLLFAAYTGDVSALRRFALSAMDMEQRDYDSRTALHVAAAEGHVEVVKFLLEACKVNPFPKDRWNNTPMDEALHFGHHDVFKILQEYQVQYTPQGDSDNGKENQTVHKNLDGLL
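Coupled fluorescence readout: glutamate oxidase/HRP/Amplex Red detect glutamate formed by hKGA from L-glutamine (1 mM solution added). Buffer 45 mM KH2PO4 pH 8.2, 0.02% Tween-20; reads at t0 and 30 min RT.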
G9a inh = qHTS Assay for Inhibitors of Histone Lysine Methyltransferase G9a; actives 8.8% (n = 350,000); Potency, µM (titrated, usually from 102 µM), most hits filed as inhibitors; Histone-lysine N-methyltransferase EHMT2 (Homo sapiens), Q96KQ7; G9a H3K9 monomethylation, AlphaScreen, 2 h; note: nearly all actives have a fitted effect of over 75% in size
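Compounds were preincubated with 20 nM G9a for 15 min, after which biotinylated H3K9 peptide (500 nM) and SAM (20 uM) started a 2 h room-temperature reaction. Monomethylated product was quantified by antibody-based AlphaScreen chemiluminescence.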
HP1b binding inh = HTS for Inhibitors of HP1-beta Chromodomain Interactions with Methylated Histone Tails; Chromobox protein homolog 1 (Homo sapiens), P83916; AlphaScreen HP1-beta / biotin-H3K9me3 peptide binding; Potency, µM (doses to about 114 µM), usual class: inhibitors; actives 0.56% (n = 390,000); note: nearly all actives have a fitted effect of over 70% in size
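AlphaScreen: HP1-beta (50 nM) preformed 30 min with biotin-H3(1-18)K9me3 peptide (50 nM) in PBS pH 7.4, 0.01% Tween-20. Compound added for 30 min at RT, then streptavidin donor/nickel chelate acceptor beads (10 ug/mL) for 30 min.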
Hits are given with their value; n = inactive; u = inconclusive; x = not tested or not shown; ! = not active in a repeat; [ ] = another dose, or the depositor's remark. Calls come from the whole dose curve; as a rule, active = well fitted curve in the direction sought with a large enough effect; inconclusive = small, poorly fitted or top-dose-only effect, or another doubt; inactive = no such curve, though single readings can be large; an effect the other way counts as inactive or inconclusive.

SMILES | BAZ2B inh | JMJD2A Tudor | L3MBTL1 inh | GLS inhibitor | G9a inh | HP1b binding inh
O=C(CN1CCOCC1)Nc1cc(C(F)(F)F)ccc1Cl | n | u | u | n | n | n
O=S(=O)(c1ccc(Cl)c(NC(=S)N/N=C/c2ccc(O)cc2)c1)N1CCOCC1 | n | u | n | n | 1.4µM | n
CCc1nnc(NC(=O)CSc2nc3c([nH]c4ccccc43)c(=O)n2-c2ccc(Cl)cc2)s1 | n | n | x | n | n | n
COc1cc2c(cc1OC)n(CC(=O)NC1CCCCCC1)n1c(C)cc(=O)nc21 | n | 50.1µM | x | n | n | n
COc1cccc(C(=O)NCCS(=O)(=O)NCc2ccco2)c1 | n | n | n | n | 20µM | n
O=C(N/N=C/c1ccccn1)c1cc([N+](=O)[O-])cc([N+](=O)[O-])c1 | 50.1µM | 56.2µM | x | n | n | n
CCC(CO)Oc1cc(NCc2ccccc2O)c2ncn(C(C)C)c2c1 (stereo not given) | x | u | n | n | x | n
Cc1ccc(C)c(NC(=O)Cn2cc(C(=O)C3CCCCC3)c3ccccc32)c1 | n | n | x | n | n | n
CCOC(=O)COc1cc(-n2c(=S)[nH]c3cc(OC)c(OC)cc3c2=O)c(Cl)cc1Cl | n | u | 0.708µM | n | n | n
COc1ccc(-c2nc3c(c(SCC(=O)Nc4cccc(O)c4)n2)Cc2c(CO)cnc(C)c2O3)cc1 | u | n | x | n | 11.2µM! | n
CC1(C)O[C@H]2[C@@H](O1)[C@@H](C(=O)Nc1ccccc1C(F)(F)F)O[C@@H]1OC(C)(C)O[C@@H]12 | n | n | x | n | n | n
CC1=C(/C=C/C(C)=C/C=C/C(C)=C\C(=O)O)C(C)(C)CCC1 | x | n | x | n | n[12.7 µM] | n
Nc1c(Br)cc(Br)c2cccnc12 | x | n | x | x | x | n
Cc1ccc2nc(SC(Cc3cc(Cl)ccc3Cl)C(=O)O)[nH]c2c1 (stereo not given) | n | n | x | n | n | n
COc1ccc(-n2c(SCC(=O)c3ccc(Cl)cc3)nc3c([nH]c4ccccc43)c2=O)cc1 | n | n | x | n | n | n
Cc1ccnc(NC(=O)c2cccc([N+](=O)[O-])c2C)c1 | n | n | n | n | n | n
Cc1ccc2cc(C)c3nnc(SCC(=O)c4cccs4)n3c2c1C | n | u | n | n | 35µM | n
CCOc1ccccc1-n1c(=S)sc2c(=O)n(-c3ccc(C)cc3)c(=S)[nH]c21 | n | u | x | n | 10µM | n
COc1ccc2c(c1)c(C(=O)N/N=C/c1ccc(O)c(O)c1)c(C)n2C | u | n | n | 7.1µM | 50µM | n
O=C(NCc1ccccc1Cl)c1ccc2c(c1)ncn2-c1cccc(F)c1 | n | n | x | n | n | n
CC(C)(C)NC[C@H](O)CSc1nc(-c2ccc(C(N)=O)s2)cs1 | x | x | x | n | u | x
CCn1c(CSCc2ccc(C)cc2)nnc1SCC(=O)N1CCN(c2ccccc2)CC1 | u | u | x | n | u | n
CC1C(=O)N2CCCc3cc(S(=O)(=O)Nc4ccccc4F)cc1c32 (stereo not given) | n | n | n | n | n | n
O=C(Nc1cc(NC(=O)c2ccccc2Cl)ccc1Cl)c1ccccc1 | n | n | x | n | n | n
CCOc1ccc(C(=O)NCCS(=O)(=O)N2CCN(c3cccc(Cl)c3)CC2)cc1 | n | n | x | n | n | n
SMILES | BAZ2B inh | JMJD2A Tudor | L3MBTL1 inh | GLS inhibitor | G9a inh | HP1b binding inh
CCN(C(C)=O)c1cnc(C=NNC(N)=S)c2ccccc12 | x | 56µM | x | n | x | n
Cc1cccc(NC(=O)CN2C(=O)N/C(=C\c3cccn3-c3cccc(C(=O)O)c3)C2=O)c1 | 56µM | n | x | n | 35µM | n
Cc1cc2c(s1)c1cnn(Cc3ccc(F)c(F)c3F)c(=O)c1n2C | x | n | x | x | x | x
COc1cc(-c2nc3ccccn3c2/N=C/c2cc(OC)c(OC)c(OC)c2)ccc1O | x | 45µM | x | n | x | n
CCCc1cc(=O)[nH]c(SCC(=O)c2ccc(S(=O)(=O)N3CCCC3)cc2)n1 | n | n | n | n | 50µM | n
CCC(C)NC(=O)Cn1c(=O)n(-c2ccc(OC)c(OC)c2)c(=O)c2ccccc21 (stereo not given) | n | n | x | n | n | n
CCOC(=O)c1[nH]c2ccccc2c1NC(=O)CN(C)C | n | n | n | n | u | n
Nc1nc(-c2cccs2)c(CC(=O)O)s1 | n | n | x | n | 40µM | n
COc1ccc(NS(=O)(=O)c2coc(C(N)=O)c2)cc1Cl | n | n | n | n | n | n
Oc1c(-c2cc(-c3ccco3)[nH]n2)ccc2ccccc12 | u | u | x | n | u | n
O=C(NCCCN1CCCC1)c1ccc(CS(=O)(=O)c2ccc(Br)cc2)o1 | n | n | x | n | 56µM | n
COc1ccc(N2C(=O)CC(NC3CCCCNC3=O)C2=O)cc1 (stereo not given) | n | n | n | n | 11µM | n
Cc1ccc(C)c(OCCn2cc(C(=O)c3cccs3)c3ccccc32)c1 | n | n | x | n | n | n
N#Cc1nc(-c2cccs2)oc1N1CCN(Cc2ccccc2)CC1 | 25µM | u | x | n | u | u
COc1ccccc1/C=N/Nc1cc(C)nc(N2CCOCC2)n1 | u | n | x | n | x | n
COc1ccc(-c2nc3n(n2)C(=O)CC(c2ccco2)S3)cc1 (stereo not given) | u | 32µM | u | n | 2.2µM | n
CC(C)CC(=O)/C(=C/c1ccc(N(C)C)cc1)n1cncn1 | n | n | x | n | n[2.33 µM] | n
COc1ccc(C(=O)N(Cc2ccccc2)Cc2ccccc2)cc1COc1ccc(NC(C)=O)cc1 | x | n | x | x | x | x
CCCN1C(=O)c2cc(C(=O)O)ccc2C1O (stereo not given) | 56.2µM | 89.1µM | n | n | u | n
O=c1c(OC2OC(CO)C(O)C(O)C2OC2OC(CO)C(O)C(O)C2OC2OC(CO)C(O)C(O)C2O)c(-c2ccc(O)c(O)c2)oc2cc(O)cc(O)c12 (stereo not given) | u | 32µM | x | n | u | n
CCOc1cc(C(Nc2cc(C)ccn2)c2ccc3cccnc3c2O)ccc1OC (stereo not given) | 10µM | 18µM | x | n | 3.2µM | 14µM
COc1ccc(-c2noc(CSCC(=O)Nc3ccc(C)cc3Br)n2)cc1OC | n | n | x | n | n | n
Cc1ccc(C)c(Nc2ncnc3onc(C)c23)c1 | n | n | x | n | n | n
Cc1cc(C)c2sc(N3CCN(C(=O)c4ccc(N(C)C)cc4)CC3)nc2c1 | 20µM | 40µM | x | n | 22µM | u
Cc1cccc(C)c1NC(=S)N/N=C/c1ccccc1C(=O)O | n | n[11.4 µM] | n | n | x | n
COc1ccc(N2CCN(C(=O)c3oc4ccccc4c3NC(=O)Cc3cccc(OC)c3)CC2)cc1 | u | 16µM | x | n | 40µM | n
